From PubChem BioAssay
Activity calls are given as the source filed them. Unless noted, the rule behind the calls is not given here.

Tests used:
[1] = system: Wnt5a (protein binding on small-molecule microarray); assay: small molecules binding Wnt5a protein – biophysical, small-molecule microarray, 635/667 nm fluorescence, primary screen (AID 1142); details: 635 nm fluorescence, higher = more signal;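 note: fluorescence read at 667 nm with signal to noise per printed feature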
[2] = ATP-based viability of Huh7 replicon cells – cell-based, CellTiter-Glo luminescence, basal, 48 h, cytotoxicity control for HCV replication inhibitor project, primary screen (AID 1143); details: higher = more signal, called active from +8 up or from −8 down;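 note: Huh7 hepatoma cells carrying a hepatitis C replication reporter with no stimulus; test concentration not given here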
[3] = Pseudomonas biofilm growth suppression – PAO1 strain, BacTiter-Glo luminescence, LB-PBS, primary screen (AID 1144); details: P. aeruginosa PAO1 biofilm, 12 h, higher = more signal
[4] = basal CRE-LacZ reporter activity in PC12 – cell-based, unstimulated, primary screen (AID 1145); details: no forskolin, luminescence, 4.5 h, higher = more signal, called active from +8 up or from −8 down
[5] = forskolin-driven CRE-LacZ activity in PC12 – cell-based, CRE-LacZ reporter, forskolin-stimulated, primary screen (AID 1146); details: luminescence, 4.5 h, higher = more signal, called active from +8 up or from −8 down;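 note: PC12 cells with 6xCRE LacZ reporter stimulated by forskolin 10 µM; beta-galactosidase reporter signal reflecting CREB driven transcription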
[6] = target: Streptavidin (Streptomyces avidinii) (UniProt P22629); assay: compounds binding control protein streptavidin – biophysical, small-molecule microarray, 635/667 nm fluorescence, artefact control for SMM compound annotation, primary screen (AID 1147); details: higher = more signal;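 note: signal reflects streptavidin binding to arrayed compounds as a control protein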
Sequence of Streptavidin (Streptomyces avidinii) (P22629 whole entry, looked up): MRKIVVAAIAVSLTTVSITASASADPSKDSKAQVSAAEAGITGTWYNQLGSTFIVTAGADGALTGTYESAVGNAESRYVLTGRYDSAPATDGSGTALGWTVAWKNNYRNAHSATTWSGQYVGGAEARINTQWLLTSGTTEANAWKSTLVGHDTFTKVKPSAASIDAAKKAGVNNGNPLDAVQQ

[7] = probe aInhba binding on compound microarray – biochemical, small-molecule microarray, 635/667 nm fluorescence, primary screen (AID 1148); details: higher = more signal;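 note: score merges 667nm spot fluorescence with signal-to-noise for antibody binding to printed compounds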
[8] = target: Torsin-1A (Homo sapiens) (UniProt O14656); assay: TOR1A wild-type binding on microarray – cell lysate, small-molecule microarray, lysate, 635/667 nm, primary screen (AID 1149); details: COS7 hTOR1A-WT lysate, 635 nm fluorescence, higher = more signal
Sequence of Torsin-1A (Homo sapiens) (O14656 whole entry, looked up): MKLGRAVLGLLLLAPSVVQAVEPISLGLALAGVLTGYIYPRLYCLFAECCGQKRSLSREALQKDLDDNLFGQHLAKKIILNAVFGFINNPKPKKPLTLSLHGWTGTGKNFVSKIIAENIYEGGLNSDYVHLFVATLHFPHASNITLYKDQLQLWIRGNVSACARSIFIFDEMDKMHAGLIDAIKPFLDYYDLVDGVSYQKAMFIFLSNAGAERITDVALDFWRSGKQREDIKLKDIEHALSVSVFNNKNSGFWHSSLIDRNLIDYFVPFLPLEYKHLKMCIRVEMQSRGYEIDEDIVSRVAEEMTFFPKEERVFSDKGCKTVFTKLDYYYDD

[9] = target: Torsin-1A (Homo sapiens) (UniProt O14656); assay: torsin A mutant lysate binding on microarrays – cell lysate, small-molecule microarray, COS7 lysate, 635/667 nm fluorescence, primary screen (AID 1150); details: COS7 hTOR1A mutant lysate, 635 nm fluorescence, higher = more signal;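 note: score pools 667 nm emission and signal to noise measuring lysate protein binding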
[10] = system: Sonic hedgehog protein (Shh); assay: Sonic hedgehog microarray binding compounds – biochemical, small-molecule microarray, 635/667 nm fluorescence, primary screen (AID 1151); details: 635 nm fluorescence, higher = more signal;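 note: Shh protein binding to compounds spotted on small-molecule microarray slides; score combines spot fluorescence intensity with signal-to-noise across triplicate slides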
[11] = optical density shifts of acrAB sulA E. coli – strain DRC41, OD650, 48 h, E. coli filamentation inducer project, primary screen (AID 1152); details: higher = more signal, called active from +8 up or from −8 down;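 note: E. coli MC1000 strain DRC41 lacking acrAB efflux pump and sulA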
[12] = probe aLefty1 binding on compound microarray – biochemical, small-molecule microarray, 635/667 nm fluorescence, primary screen (AID 1153); details: higher = more signal;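 note: score merges spot fluorescence with signal-to-noise ratio from the scanned slide images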
[13] = plasmodial surface anion channel blockers, osmotic lysis – cell-based, P. falciparum Indochina, OD700, 1 h, primary screen (AID 1154); details: P. falciparum Indochina infected RBC osmotic lysis, higher = more signal, called active from +8 up or from −8 down
[14] = plasmodial surface anion channel blockers, osmotic lysis – cell-based, P. falciparum Indochina, OD700, 2 h, primary screen (AID 1155);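 note: lysis reports solute entry through the parasite surface anion channel PSAC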; details: P. falciparum Indochina infected erythrocytes, higher = more signal, called active from +8 up or from −8 down
[15] = changes in parasitized red cell lysis, either direction – P. falciparum Indochina, OD700, 3 h, PSAC antagonist project, primary screen (AID 1156); details: P. falciparum-infected erythrocytes, osmotic lysis, higher = more signal, called active from +8 up or from −8 down
[16] = plasmodial surface anion channel blockers, osmotic lysis – cell-based, P. falciparum Indochina, OD700, 18 h, primary screen (AID 1157); details: P. falciparum Indochina infected erythrocytes, osmotic lysis OD700, 18 h; higher = more signal, called active from +8 up or from −8 down
[17] = S6 kinase pathway phospho-S6 level changes – cell-based, A549, cytoblot, luminescence, serum-stimulated, primary screen (AID 1158); details: 5 h, higher = more signal;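 note: serum-stimulated A549 lung adenocarcinoma cells; signal is phosphorylated S6 detected by cytoblot immunostaining with HRP secondary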
[18] = target: NADPH oxidase 2 (Homo sapiens) (UniProt P04839); assay: compounds shifting NOX2 Amplex Red fluorescence – cell-based, HEK293-NOX2, PMA-stimulated, NOX inhibitor project, primary screen (AID 1159); details: 45 min, higher = more signal, called active from +8 up or from −8 down; note: test concentration not given here
Sequence of NADPH oxidase 2 (Homo sapiens) (P04839 whole entry, looked up): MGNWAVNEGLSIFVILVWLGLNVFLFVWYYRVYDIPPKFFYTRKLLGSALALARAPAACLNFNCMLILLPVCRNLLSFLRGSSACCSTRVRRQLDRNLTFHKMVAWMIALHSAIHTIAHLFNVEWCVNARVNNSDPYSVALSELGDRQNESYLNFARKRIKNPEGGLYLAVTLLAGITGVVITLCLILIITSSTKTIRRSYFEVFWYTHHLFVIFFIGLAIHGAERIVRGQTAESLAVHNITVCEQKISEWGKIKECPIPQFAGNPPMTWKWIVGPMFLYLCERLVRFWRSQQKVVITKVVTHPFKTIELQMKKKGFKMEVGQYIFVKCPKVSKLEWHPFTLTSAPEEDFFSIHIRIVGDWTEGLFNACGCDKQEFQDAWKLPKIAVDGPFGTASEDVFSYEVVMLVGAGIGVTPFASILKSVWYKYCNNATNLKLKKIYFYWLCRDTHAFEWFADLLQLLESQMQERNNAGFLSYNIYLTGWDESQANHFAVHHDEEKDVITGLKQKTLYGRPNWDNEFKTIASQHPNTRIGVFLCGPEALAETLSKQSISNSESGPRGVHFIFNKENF

[19] = target: NADPH oxidase 4 (Homo sapiens) (UniProt Q9NPH5); assay: compounds shifting NOX4 Amplex Red fluorescence – cell-based, HEK293-NOX4, tetracycline-induced, NOX inhibitor project, primary screen (AID 1160); details: HEK293-NOX4, Amplex Red H2O2 fluorescence, 45 min; higher = more signal, called active from +8 up or from −8 down
Sequence of NADPH oxidase 4 (Homo sapiens) (Q9NPH5 whole entry, looked up): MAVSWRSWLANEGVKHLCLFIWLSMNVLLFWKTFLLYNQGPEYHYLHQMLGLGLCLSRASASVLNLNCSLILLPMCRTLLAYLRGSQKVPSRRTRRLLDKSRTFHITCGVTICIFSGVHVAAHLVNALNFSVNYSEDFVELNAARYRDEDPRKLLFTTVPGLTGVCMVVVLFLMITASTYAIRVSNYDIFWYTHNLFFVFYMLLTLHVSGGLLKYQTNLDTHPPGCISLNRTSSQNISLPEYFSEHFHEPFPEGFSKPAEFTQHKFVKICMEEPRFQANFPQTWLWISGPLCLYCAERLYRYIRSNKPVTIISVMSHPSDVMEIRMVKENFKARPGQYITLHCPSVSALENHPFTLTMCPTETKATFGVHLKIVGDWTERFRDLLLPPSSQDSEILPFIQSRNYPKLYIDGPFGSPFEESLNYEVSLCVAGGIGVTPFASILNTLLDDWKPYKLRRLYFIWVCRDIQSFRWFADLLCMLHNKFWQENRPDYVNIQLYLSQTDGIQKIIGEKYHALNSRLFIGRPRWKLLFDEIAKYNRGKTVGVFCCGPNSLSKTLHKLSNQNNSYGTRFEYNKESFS

[20] = target: NADPH oxidase 5 (Homo sapiens) (UniProt Q96PH1); assay: compounds shifting NOX5 Amplex Red fluorescence – cell-based, HEK293-NOX5, NOX inhibitor project, primary screen (AID 1161); details: HEK293-NOX5, ionomycin, 45 min, higher = more signal
Sequence of NADPH oxidase 5 (Homo sapiens) (Q96PH1 whole entry, looked up): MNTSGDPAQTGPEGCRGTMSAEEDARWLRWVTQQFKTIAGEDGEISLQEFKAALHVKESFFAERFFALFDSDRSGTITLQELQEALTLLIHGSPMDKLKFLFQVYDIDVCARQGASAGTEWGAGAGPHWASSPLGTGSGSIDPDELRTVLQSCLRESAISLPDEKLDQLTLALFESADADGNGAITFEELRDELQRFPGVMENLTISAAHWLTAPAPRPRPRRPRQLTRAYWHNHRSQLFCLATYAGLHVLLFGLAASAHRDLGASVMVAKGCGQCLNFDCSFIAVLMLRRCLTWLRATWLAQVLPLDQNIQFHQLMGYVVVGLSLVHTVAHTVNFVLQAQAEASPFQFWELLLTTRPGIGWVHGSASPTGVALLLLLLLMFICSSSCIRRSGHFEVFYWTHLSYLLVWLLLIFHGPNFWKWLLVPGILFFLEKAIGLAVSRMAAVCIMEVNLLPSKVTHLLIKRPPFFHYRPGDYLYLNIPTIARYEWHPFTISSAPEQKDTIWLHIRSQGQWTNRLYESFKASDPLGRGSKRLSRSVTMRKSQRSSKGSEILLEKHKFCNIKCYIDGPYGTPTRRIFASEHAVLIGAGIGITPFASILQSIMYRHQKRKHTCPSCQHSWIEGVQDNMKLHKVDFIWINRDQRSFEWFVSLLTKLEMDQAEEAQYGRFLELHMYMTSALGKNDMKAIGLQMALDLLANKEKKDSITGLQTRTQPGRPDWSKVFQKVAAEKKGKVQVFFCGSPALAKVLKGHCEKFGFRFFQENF

SMILES	composite z-score [1]	z-score [2]	z-score [3]	z-score [4]	z-score [5]	composite z-score [6]	composite z-score [7]	composite z-score [8]	composite z-score [9]	composite z-score [10]	z-score [11]	composite z-score [12]	z-score [13]	z-score [14]	z-score [15]	z-score [16]	z-score [17]	z-score [18]	z-score [19]	z-score [20]
O=C1NC(=O)C2C1C=CC(C(O)c1cc(C(F)(F)F)cc(C(F)(F)F)c1)N2Nc1ccc(Cl)cc1Cl (stereo not given)	0.465	-1.32 (inactive)	-0.673 (inactive)	-0.329 (inactive)	0.78 (inactive)	0.416	0.069	-0.371	0.357	-0.384	-2.29 (inactive)	0.546	0.321 (inactive)	0.168 (inactive)	-1.6 (inactive)	0.998 (inactive)	-1.41	0.128 (inactive)	-5.87 (inactive)	-2.22
CCCc1cccc(=O)o1	0.0303	-1.62 (inactive)	-0.848 (inactive)	-0.574 (inactive)	0.646 (inactive)	0.216	-0.128	1.08	0.5	0.542	-0.228 (inactive)	0.042	0.342 (inactive)	-0.831 (inactive)	-0.832 (inactive)	-1.23 (inactive)	0.274	0.685 (inactive)	-0.173 (inactive)	0.173
COc1ccc([Si](C)(C)[C@H]2[C@H](CCn3cc(CCO)nn3)O[C@@]3(C(=O)N(Cc4ccc(N5C(=O)c6cccc7cccc5c67)cc4)c4ccccc43)[C@@H]2C)cc1	0.426	-7.91 (inactive)	-0.152 (inactive)	1.12 (inactive)	-0.213 (inactive)	0.798	-0.0933	0.316	0.238	2.08	1.91 (inactive)	0.108	4.64 (inactive)	0.882 (inactive)	0.134 (inactive)	-0.627 (inactive)	1.64	-0.985 (inactive)	1.82 (inactive)	1.44
CN(C)CCCCNC(=O)[C@H]1C[C@H]2C(=O)N3CCC[C@H]3C(=O)N2[C@H]1c1ccc(O)cc1	-1	-2.49 (inactive)	-1.5 (inactive)	-0.667 (inactive)	-0.942 (inactive)	-1.34	-0.643	-1.3	-1.04	-0.229	1.67 (inactive)	-0.926	0.148 (inactive)	-1.79 (inactive)	1.55 (inactive)	-2.18 (inactive)	0.752	-0.714 (inactive)	-0.561 (inactive)	-3.16
COCCOC(=O)N1C(=O)[C@@]2(c3cc(C#Cc4ccc(OC)cc4)ccc31)[C@H](C(=O)N1CCN(c3ncccn3)CC1)[C@H]1C(=O)O[C@H](c3ccccc3)[C@H](c3ccccc3)N1[C@@H]2c1ccccc1OCCO	-0.0175	-0.651 (inactive)	-1.1 (inactive)	-0.467 (inactive)	-0.638 (inactive)	0.103	-0.215	0.236	0.0863	1.01	0.0325 (inactive)	0.406	2.79 (inactive)	2.29 (inactive)	0.641 (inactive)	1.07 (inactive)	-0.43	0.405 (inactive)	0.152 (inactive)	1.06
COC(=O)C(CC#Cc1ccc2c(c1)[C@]1(C(=O)N2)[C@H](C(=O)O)[C@H]2C(=O)O[C@H](c3ccccc3)[C@H](c3ccccc3)N2[C@@H]1c1ccccc1OCCO)C(=O)OC	0.193	-1.66 (inactive)	-0.292 (inactive)	0.899 (inactive)	2.92 (inactive)	0.678	0.36	1.04	0.829	1.41	-1.21 (inactive)	0.658	4.19 (inactive)	0.487 (inactive)	-5.95 (inactive)	-0.008 (inactive)	0.029	1.37 (inactive)	-1.33 (inactive)	1.19
COc1ccc(C(O)C2C=CC3C(=O)N(c4ccccc4)C(=O)C3N2Nc2ccccc2)cc1OCc1ccccc1 (stereo not given)	0.302	0.197 (inactive)	-1.12 (inactive)	0.0535 (inactive)	0.414 (inactive)	0.887	0.185	0.867	0.887	0.81	-1.1 (inactive)	0.0924	3.82 (inactive)	1.49 (inactive)	0.421 (inactive)	1.1 (inactive)	-1.39	-1.19 (inactive)	-3.65 (inactive)	-2.48
C[C@@H]1ON(c2ccc(C(=O)OC(C)(C)C)cc2)[C@H](c2ccc(Br)cc2)[C@H]1C(=O)N1C(=O)OC[C@H]1Cc1ccccc1	0.232	-1.09 (inactive)	1 (inactive)	2.04 (inactive)	0.289 (inactive)	1.03	0.0301	0.673	0.644	0.991	0.351 (inactive)	-0.0241	0.393 (inactive)	0.358 (inactive)	-0.65 (inactive)	0.428 (inactive)	0.479	-0.495 (inactive)	0.0298 (inactive)	0.191
